Measurements reported in PubChem BioAssay (EPA / NIEHS).
Where “and” joins values, the source holds several entries; their conditions need not be identical. Equal entries are not always repeated. More than one record can exist for a structure, and the calls need not agree. Calls of active or inactive are those of the source. How the source made its calls: active means hit-call score of the fitted dose curve at least 0.9, where 1 is the maximum; inactive means score below 0.9.

Key:
[1] = biological target: Transcription factor E2F1 (Homo sapiens) (UniProt Q01094); assay: ATG_E2F_CIS: Attagene CIS-FACTORIAL HepG2 Assay for human E2F Transcription Factor 1 (AID 2282935); settings: HepG2 Attagene cis-reporter, E2F reporter RNA transcripts; actives raise or lower the signal
Transcription factor E2F1 (Homo sapiens), sequence (Q01094 whole entry, looked up): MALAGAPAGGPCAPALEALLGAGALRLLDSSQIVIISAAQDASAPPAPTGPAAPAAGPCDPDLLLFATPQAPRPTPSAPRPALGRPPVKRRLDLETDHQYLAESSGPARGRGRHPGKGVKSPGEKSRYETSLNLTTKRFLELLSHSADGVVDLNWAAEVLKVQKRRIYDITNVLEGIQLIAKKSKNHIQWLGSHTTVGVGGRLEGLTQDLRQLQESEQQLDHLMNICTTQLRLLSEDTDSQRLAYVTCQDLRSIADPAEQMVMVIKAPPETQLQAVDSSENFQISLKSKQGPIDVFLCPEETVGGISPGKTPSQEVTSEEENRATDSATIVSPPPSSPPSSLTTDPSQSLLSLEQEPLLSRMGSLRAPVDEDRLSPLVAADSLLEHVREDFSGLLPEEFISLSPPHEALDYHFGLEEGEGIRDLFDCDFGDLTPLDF
In short: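 HepG2 cells transiently transfected with multiplexed cis-element reporter units, dosed for 24 h. Reporter mRNA measured by RT-PCR, 6-FAM primer-extension labeling, HpaI digestion and capillary electrophoresis; bidirectional fit versus DMSO baseline.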

[2] = ATG_E_Box_CIS: Attagene CIS-FACTORIAL HepG2 Assay for human Enhancer Box (E-box) (AID 2282936); settings: HepG2 E-box cis-reporter transcription, actives raise or lower the signal
In short: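 HepG2 cells transiently transfected with multiplexed cis-element reporter units sensing endogenous transcription factor activity; 24 h compound exposure. Reporter mRNA measured by RT-PCR, 6-FAM primer extension, HpaI digestion and capillary electrophoresis; bidirectional fit versus DMSO.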

[3] = ATG_M_61_CIS: Attagene CIS-FACTORIAL HepG2 Assay for M61 Transcription Factor (Internal Marker) (AID 2282937); settings: HepG2 Attagene CIS-FACTORIAL M61 internal marker reporter; actives raise or lower the signal
In short: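 HepG2 cells transiently transfected with cis-element-driven multiple reporter transcription units, dosed for 24 h. Reporter mRNA measured by RT-PCR, 6-FAM primer-extension labelling, HpaI digestion and capillary electrophoresis; bidirectional fit versus DMSO baseline.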

[4] = ATG_EGR_CIS: Attagene CIS-FACTORIAL HepG2 Assay for human Early Growth Response 1 (EGR1) (AID 2282938); settings: HepG2 Attagene CIS-FACTORIAL EGR reporter mRNA; actives raise or lower the signal
In short: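 HepG2 cells transiently transfected with cis-promoter-driven multiplexed reporter transcription units; reporter mRNA measured 24 h after compound dosing by RT-PCR, 6-FAM primer extension, HpaI digestion and capillary electrophoresis. Bidirectional fit versus DMSO baseline.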

[5] = ATG_M_19_CIS: Attagene CIS-FACTORIAL HepG2 Assay for M19 Transcription Factor (Internal Marker) (AID 2282939); settings: HepG2 Attagene CIS-FACTORIAL M19 internal marker reporter; actives raise or lower the signal
In short: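 Internal marker readout, fitted in both directions against DMSO, from HepG2 cells carrying transfected cis-element reporter constructs; RT-PCR and capillary electrophoresis of reporter mRNA after 24 h exposure.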

[6] = ATG_Ets_CIS: Attagene CIS-FACTORIAL HepG2 Assay for human Erythroblast Transformation Specific (ETS) (AID 2282941); settings: HepG2 ETS cis-reporter transcription, actives raise or lower the signal
In short: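 HepG2 cells transfected with multiple cis-regulated reporter units measuring endogenous ETS-driven transcription, 24 h after dosing. Reporter mRNA quantified by RT-PCR with capillary electrophoresis; bidirectional fit relative to DMSO.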

[7] = biological target: Hepatocyte nuclear factor 3-beta (Homo sapiens) (UniProt Q9Y261); assay: ATG_FoxA2_CIS: Attagene CIS-FACTORIAL HepG2 Assay for human Forkhead box A2 (FOXA2) (AID 2282942); settings: HepG2 cis-reporter transcription factor activity, 24 h; actives raise or lower the signal
Hepatocyte nuclear factor 3-beta (Homo sapiens), sequence (Q9Y261 whole entry, looked up): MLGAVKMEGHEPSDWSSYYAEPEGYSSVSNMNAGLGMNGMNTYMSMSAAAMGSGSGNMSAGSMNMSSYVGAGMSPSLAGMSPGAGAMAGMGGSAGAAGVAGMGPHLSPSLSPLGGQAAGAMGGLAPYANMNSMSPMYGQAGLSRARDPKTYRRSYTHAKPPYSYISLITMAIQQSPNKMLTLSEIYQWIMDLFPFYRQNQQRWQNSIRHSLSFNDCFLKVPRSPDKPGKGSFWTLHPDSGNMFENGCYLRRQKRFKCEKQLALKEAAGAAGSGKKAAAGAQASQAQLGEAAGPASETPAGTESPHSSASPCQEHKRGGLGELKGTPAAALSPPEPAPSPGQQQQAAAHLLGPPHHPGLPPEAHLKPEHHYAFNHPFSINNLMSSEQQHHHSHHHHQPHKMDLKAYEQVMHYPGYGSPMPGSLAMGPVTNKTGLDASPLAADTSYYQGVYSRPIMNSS
In short: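 HepG2 cells transiently transfected with multiple cis-regulated reporter transcription units, dosed for 24 h. Reporter mRNA measured by RT-PCR, 6-FAM labelling, HpaI digestion and capillary electrophoresis; bidirectional fitting against DMSO baseline.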

[8] = ATG_FoxO_CIS: Attagene CIS-FACTORIAL HepG2 Assay for human Forkhead box O (FoxO) (AID 2282943); settings: HepG2 Attagene cis-reporter, FoxO element, mRNA; actives raise or lower the signal
In short: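 HepG2 cells transiently transfected with cis-promoter-driven multiple reporter transcription units; 24 h after chemical dosing, reporter mRNA quantified by RT-PCR, fluorescent primer extension, HpaI digestion and capillary electrophoresis. Bidirectional fitting versus DMSO baseline.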

[9] = ATG_GATA_CIS: Attagene CIS-FACTORIAL HepG2 Assay for human GATA Binding Protein (AID 2282944); settings: HepG2 GATA cis-element reporter, Attagene multiplex mRNA; actives raise or lower the signal
In short: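 Reporter transcripts from a GATA cis-regulated unit, among multiplexed reporters in transfected HepG2 cells, were measured by RT-PCR with capillary electrophoresis after 24 h dosing. Induction or loss scored relative to DMSO.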

[10] = ATG_GLI_CIS: Attagene CIS-FACTORIAL HepG2 Assay for human Zinc Finger Protein GLI1 (AID 2282945); settings: HepG2, Attagene cis-factorial reporter mRNA, GLI element; actives raise or lower the signal
In short: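 HepG2 cells transiently transfected with cis-promoter multiplexed reporter units report endogenous transcription factor activity. After 24 h chemical exposure, reporter mRNA was quantified by RT-PCR, 6-FAM labelling, HpaI digestion and capillary electrophoresis, with bidirectional fitting against DMSO.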

[11] = ATG_ISRE_CIS: Attagene CIS-FACTORIAL HepG2 Assay for human Interferon Regulatory Factor 1 (IRF1) binding to an Interferon-Stimulated Response Element (ISRE) (AID 2282948); settings: HepG2 ISRE cis-reporter (Attagene), mRNA transcription readout; actives raise or lower the signal
In short: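 Transiently transfected HepG2 cells carrying cis-element reporter units, dosed 24 hours. Reporter mRNA quantified by RT-PCR, fluorescent primer extension, HpaI digestion and capillary electrophoresis. Bidirectional fitting relative to DMSO.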

[12] = ATG_M_06_CIS: Attagene CIS-FACTORIAL HepG2 Assay for M06 Transcription Factor (Internal Marker) (AID 2282950); settings: HepG2 Attagene CIS-FACTORIAL M06 internal marker reporter; actives raise or lower the signal
In short: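 Serves as a background control readout. Transfected HepG2 exposed to compounds for 24 h, then reporter transcripts quantified by fluorescent RT-PCR and capillary electrophoresis. Both directions fitted against DMSO baseline.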

[13] = biological target: Hepatocyte nuclear factor 6 (Homo sapiens) (UniProt Q9UBC0); assay: ATG_HNF6_CIS: Attagene CIS-FACTORIAL HepG2 Assay for human Hepatocyte Nuclear Factor 6 (HNF6) (AID 2282952); settings: HepG2 Attagene cis-factorial HNF6 reporter transcription; actives raise or lower the signal
Hepatocyte nuclear factor 6 (Homo sapiens), sequence (Q9UBC0 whole entry, looked up): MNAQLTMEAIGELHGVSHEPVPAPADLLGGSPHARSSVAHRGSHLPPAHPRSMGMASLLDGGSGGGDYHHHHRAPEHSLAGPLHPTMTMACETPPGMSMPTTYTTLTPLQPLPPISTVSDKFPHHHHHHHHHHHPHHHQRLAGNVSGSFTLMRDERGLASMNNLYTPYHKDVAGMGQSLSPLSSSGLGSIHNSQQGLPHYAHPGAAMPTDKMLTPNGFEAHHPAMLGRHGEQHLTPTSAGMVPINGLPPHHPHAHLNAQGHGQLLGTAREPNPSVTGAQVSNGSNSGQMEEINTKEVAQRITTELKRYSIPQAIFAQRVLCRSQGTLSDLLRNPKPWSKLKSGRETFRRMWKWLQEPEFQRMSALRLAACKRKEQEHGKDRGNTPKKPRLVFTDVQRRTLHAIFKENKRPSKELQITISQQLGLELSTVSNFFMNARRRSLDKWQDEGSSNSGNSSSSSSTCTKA
In short: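 Cells are HepG2 carrying transiently transfected cis-promoter reporter units. Treatment lasts 24 h, after which reporter transcripts are reverse-transcribed, amplified, FAM-labelled and sized by capillary electrophoresis. DMSO serves as baseline.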

[14] = biological target: Heat shock factor protein 1 (Homo sapiens) (UniProt Q00613); assay: ATG_HSE_CIS: Attagene CIS-FACTORIAL HepG2 Assay for human Heat Shock Transcription Factor 1 (HSE) (AID 2282953); settings: HepG2 HSE cis-reporter, Attagene RNA transcription; actives raise or lower the signal
Heat shock factor protein 1 (Homo sapiens), sequence (Q00613 whole entry, looked up): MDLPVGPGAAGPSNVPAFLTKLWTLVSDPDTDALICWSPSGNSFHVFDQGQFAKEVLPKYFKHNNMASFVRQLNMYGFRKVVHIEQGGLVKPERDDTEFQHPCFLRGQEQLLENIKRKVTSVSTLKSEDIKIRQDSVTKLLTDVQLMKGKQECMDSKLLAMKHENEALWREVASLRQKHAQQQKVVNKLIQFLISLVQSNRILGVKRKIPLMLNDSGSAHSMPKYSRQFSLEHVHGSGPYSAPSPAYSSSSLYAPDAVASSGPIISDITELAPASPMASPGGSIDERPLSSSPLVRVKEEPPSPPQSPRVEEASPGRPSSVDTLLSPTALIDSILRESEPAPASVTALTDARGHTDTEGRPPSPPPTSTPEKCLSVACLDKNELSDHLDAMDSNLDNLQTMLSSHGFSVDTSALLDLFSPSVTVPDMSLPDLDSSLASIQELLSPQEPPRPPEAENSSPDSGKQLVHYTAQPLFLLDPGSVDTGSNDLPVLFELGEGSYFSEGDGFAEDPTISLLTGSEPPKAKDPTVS
In short: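 Endogenous transcription factor activity in transiently transfected HepG2, read as reporter mRNA by RT-PCR with fluorescent capillary electrophoresis after 24 h. Gain or loss of signal fitted versus DMSO baseline.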

[15] = ATG_MRE_CIS: Attagene CIS-FACTORIAL HepG2 Assay for human Metal Responsive Element (MRE) (AID 2282954); settings: HepG2 MRE cis-reporter transcription, Attagene multiplex; actives raise or lower the signal
In short: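 HepG2 cells transiently transfected with multiple cis-element reporter units measure endogenous MTF1-driven transcription. After 24 h compound exposure, reporter mRNA is quantified by RT-PCR with 6-FAM labelling, HpaI digestion and capillary electrophoresis; bidirectional fits versus DMSO.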

[16] = ATG_ERE_CIS: Attagene CIS-FACTORIAL HepG2 Assay for Estrogen Response Element (ERE) (AID 2282940); settings: HepG2 ERE cis-reporter, Attagene RNA transcript; actives raise or lower the signal
In short: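 After 24 h compound treatment, RNA from transfected HepG2 cells was reverse-transcribed, reporter cDNA PCR-amplified, FAM-labelled, HpaI-cut and resolved by capillary electrophoresis. ERE-driven cis reporter transcripts reflect endogenous factors; gain or loss scored against DMSO.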

[17] = biological target: Bile acid receptor (Homo sapiens) (UniProt Q96RI1); assay: ATG_IR1_CIS: Attagene CIS-FACTORIAL HepG2 Assay for human Nuclear Receptor Subfamily 1 Group H Member 4 (NR1H4), IR1 submotif (AID 2282946); settings: IR1 reporter transcription, actives raise or lower the signal
Bile acid receptor (Homo sapiens), sequence (Q96RI1 whole entry, looked up): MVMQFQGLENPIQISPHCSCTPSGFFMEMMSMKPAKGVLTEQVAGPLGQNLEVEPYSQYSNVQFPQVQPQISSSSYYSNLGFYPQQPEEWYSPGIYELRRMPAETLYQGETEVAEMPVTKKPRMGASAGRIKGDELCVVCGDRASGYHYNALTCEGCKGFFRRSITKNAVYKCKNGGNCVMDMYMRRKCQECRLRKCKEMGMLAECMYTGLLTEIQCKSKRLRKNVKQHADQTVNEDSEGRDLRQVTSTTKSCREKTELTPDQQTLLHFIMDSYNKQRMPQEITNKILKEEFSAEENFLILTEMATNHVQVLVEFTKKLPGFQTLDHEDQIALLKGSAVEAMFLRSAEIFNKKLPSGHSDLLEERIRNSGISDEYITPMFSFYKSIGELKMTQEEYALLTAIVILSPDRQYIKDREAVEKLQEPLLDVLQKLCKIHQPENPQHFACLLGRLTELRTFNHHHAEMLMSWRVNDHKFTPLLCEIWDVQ
In short: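 Transient MRTU transfection, HepG2; 24 h dosing; RNA → RT-PCR → 6-FAM primer extension → HpaI digest → capillary electrophoresis fluorescence. Gain/loss of signal fitted relative to DMSO.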

[18] = ATG_GRE_CIS: Attagene CIS-FACTORIAL HepG2 Assay for human Glucocorticoid Response Elements (GRE) (AID 2282947); settings: HepG2 GRE cis-reporter, Attagene multiplex mRNA; actives raise or lower the signal
In short: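 HepG2 cells transiently transfected with multiple cis-promoter reporter units measure endogenous TF activity; 24 h compound exposure. Reporter mRNA quantified by RT-PCR, FAM labelling, HpaI digestion and capillary electrophoresis; bidirectional fit vs DMSO baseline.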

[19] = ATG_M_32_CIS: Attagene CIS-FACTORIAL HepG2 Assay for M32 Transcription Factor (Internal Marker) (AID 2282949); settings: HepG2 Attagene cis-factorial M32 reporter, mRNA; actives raise or lower the signal;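 further: background control marker of the multiplexed CIS panel rather than a real target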
In short: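 Internal background marker read-out: RT-PCR/capillary electrophoresis fluorescence of reporter transcripts from transiently transfected HepG2 cells after 24 h chemical exposure. Activity fitted bidirectionally relative to DMSO negative control.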

[20] = biological target: Hypoxia-inducible factor 1-alpha (Homo sapiens) (UniProt Q16665); assay: ATG_HIF1a_CIS: Attagene CIS-FACTORIAL HepG2 Assay for human Hypoxia Inducible Factor 1 (HIF1A) (AID 2282951); settings: HepG2 Attagene cis-factorial HIF1a reporter transcription; actives raise or lower the signal
Hypoxia-inducible factor 1-alpha (Homo sapiens), sequence (Q16665 whole entry, looked up): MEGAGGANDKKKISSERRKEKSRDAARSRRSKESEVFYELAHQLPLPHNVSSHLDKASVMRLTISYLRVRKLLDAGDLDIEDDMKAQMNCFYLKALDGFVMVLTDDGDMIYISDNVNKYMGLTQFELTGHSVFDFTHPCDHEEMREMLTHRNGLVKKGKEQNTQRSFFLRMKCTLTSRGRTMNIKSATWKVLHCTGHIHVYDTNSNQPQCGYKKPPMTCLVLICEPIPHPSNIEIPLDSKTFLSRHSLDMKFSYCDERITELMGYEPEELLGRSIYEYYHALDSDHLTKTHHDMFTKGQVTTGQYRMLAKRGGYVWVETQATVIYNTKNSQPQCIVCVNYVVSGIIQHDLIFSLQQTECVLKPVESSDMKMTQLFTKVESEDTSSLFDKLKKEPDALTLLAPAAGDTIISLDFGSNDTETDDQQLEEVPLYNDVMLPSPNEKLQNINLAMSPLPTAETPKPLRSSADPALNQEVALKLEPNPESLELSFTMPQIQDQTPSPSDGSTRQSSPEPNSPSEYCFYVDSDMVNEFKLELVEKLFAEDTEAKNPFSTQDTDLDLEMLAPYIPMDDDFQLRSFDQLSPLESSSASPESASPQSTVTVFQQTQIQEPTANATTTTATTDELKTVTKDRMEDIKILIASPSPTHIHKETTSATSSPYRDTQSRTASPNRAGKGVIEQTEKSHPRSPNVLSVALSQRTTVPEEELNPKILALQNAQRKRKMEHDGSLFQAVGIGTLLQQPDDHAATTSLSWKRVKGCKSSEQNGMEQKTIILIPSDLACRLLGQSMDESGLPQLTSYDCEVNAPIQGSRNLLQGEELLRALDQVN
In short: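 HepG2 cells transiently transfected with multiplexed cis-promoter reporter units; reporter mRNA read 24 h after dosing by RT-PCR, 6-FAM primer-extension labelling, HpaI digestion and capillary electrophoresis. Bidirectional fit versus DMSO baseline.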

Measured: AC50

CC(C)(c1ccc(O)cc1)c1ccc(O)cc1
active: [4] 100 µM [middle of 6 runs] | [6] 101 µM and 33.7 µM | [7] 58.2 µM | [8] 57.7 µM | [10] 58.5 µM | [11] 142 µM [middle of 5 runs] | [13] 45.7 µM | [14] 153 µM [middle of 6 runs]
inactive: [1] | [2] | [3] | [4] | [5] | [6] | [7] | [8] | [9] | [10] | [11] | [12] | [13] | [14] | [15]

COC(=O)c1ccccc1S(=O)(=O)NC(=O)Nc1nc(OC(F)F)cc(OC(F)F)n1
not listed: [15] | [19] | [20]
inactive: all other assays above

C#CCOC(=O)[C@@H](C)Oc1ccc(Oc2ncc(Cl)cc2F)cc1
not listed: [14] | [15] | [20]
inactive: all other assays above

CC(=O)S[C@@H]1CC2=CC(=O)CC[C@]2(C)[C@H]2CC[C@@]3(C)[C@@H](CC[C@@]34CCC(=O)O4)[C@H]12
inactive: [1] | [2] | [3] | [4] | [5] | [16] | [6] | [7] | [8] | [9] | [10] | [18] | [11] | [12] | [20] | [13] | [14]
active: [2] 7.33 µM and 26.6 µM and 18.4 µM | [4] 17.6 µM and 27.2 µM | [6] 100 µM | [11] 48.9 µM and 26.1 µM and 48.1 µM | [14] 171 µM

CCC(O)=C1C(=O)CC(C(=O)O)CC1=O (centres undefined)
not listed: [15] | [19] | [20]
inactive: all other assays above

CC(C)CCCCCCc1ccc(O)cc1
active: [2] 17.6 µM and 16.8 µM and 15.6 µM | [4] 17.7 µM and 17.3 µM | [16] 644 nM [middle of 4 runs] | [6] 17.1 µM | [7] 21.8 µM | [8] 20.3 µM and 17.9 µM | [17] 17.9 µM | [11] 18.4 µM and 13.7 µM | [14] 15.3 µM and 19.9 µM and 17 µM | [15] 16.3 µM and 17.6 µM
inactive: [1] | [2] | [3] | [4] | [5] | [6] | [7] | [8] | [9] | [10] | [17] | [18] | [11] | [12] | [20] | [13] | [14] | [15]
